Drawing on PubChem BioAssay (EPA / NIEHS), this text covers outcome and AC50 for 12 compounds.

In test [1] the target is Cellular tumor antigen p53 (Homo sapiens) (UniProt P04637). Briefly: TOX21_p53_BLA_p2_ratio: Tox21 HCT-116 p53 Agonism Beta-lactamase Assay, Ratio, Phase 2 (AID 2283592). In outline:
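Plated HCT116 p53-bla cells (4000/well) received compound after 5 h, then 16 h at 37C/5% CO2. CCF4-AM added, 2 h RT. Ratio of 460 to 530 nm emission taken as the p53 reporter signal.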

Test [2] can be described thus: TOX21_p53_BLA_p3_viability: Viability Assessment in the Tox21 HCT-116 p53 Agonism Beta-lactamase Assay, Phase 3 (AID 2283593).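 Further: cells exposed to compound for 16 h before reading.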 A digest of the protocol: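 HCT-116 cells (4000/well) rested 5 h at 37C, then got DMSO compounds by pin tool (217-fold dilution) for 16 h at 37C, 5% CO2. After the bla read, CellTiter-Glo was added and luminescence read at 30 min, room temperature.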

A short description of test [3]: TOX21_p53_BLA_p4_viability: Viability Assessment in the Tox21 HCT-116 p53 Agonism Beta-lactamase Assay, Phase 4 (AID 2283597).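 Further: hits lower the luminescence signal meaning cytotoxicity.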 In outline:
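Readout: ATP luminescence (CellTiter-Glo), measured 30 min after reagent addition at RT. The reagent followed a 2 h CCF4-AM incubation, and the cells had been exposed to compound for 16 h at 37C.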

For test [4], the target named is Cellular tumor antigen p53 (Homo sapiens) (UniProt P04637). Nature of the test: TOX21_p53_BLA_p5_ratio: Tox21 HCT-116 p53 Agonism Beta-lactamase Assay, Ratio, Phase 5 (AID 2283599). In outline:
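HCT-116 cells carrying a p53-inducible beta-lactamase reporter were seeded at 4000 cells/well and dosed after 5 h with compound in DMSO (217-fold dilution). After 16 h at 37C, CCF4-AM substrate was added for 2 h, and the 460/530 nm emission ratio was scored as gain-of-signal versus DMSO.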

Test [5] can be described thus: TOX21_p53_BLA_p5_viability: Viability Assessment in the Tox21 HCT-116 p53 Agonism Beta-lactamase Assay, Phase 5 (AID 2283600). In outline: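 Workflow: seed 4000 cells per well, wait 5 h, add compounds (DMSO, 217-fold dilution), incubate 16 h, load CCF4-AM 2 h, add CellTiter-Glo, read luminescence after 30 min.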
Test [6] addresses Cellular tumor antigen p53 (Homo sapiens) (UniProt P04637). Briefly: TOX21_p53_BLA_p4_ratio: Tox21 HCT-116 p53 Agonism Beta-lactamase Assay, Ratio, Phase 4 (AID 2283601). In outline:
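HCT116 cells carrying an inducible beta-lactamase reporter were plated at 4000 cells/well, rested 5 h, then exposed to compounds in DMSO (217-fold dilution) for 16 h at 37C. CCF4-AM substrate was loaded 2 h at room temperature; 460/530 nm emission ratio scored gain-of-signal versus DMSO.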

Results filed as inconclusive are left out. The source made the active and inactive calls. How the source made its calls: active means hit-call score of the fitted dose curve at least 0.9, where 1 is the maximum; inconclusive means response in the unintended direction; inactive means score below 0.9.

Sequence of Cellular tumor antigen p53 (Homo sapiens) (P04637 whole entry, looked up): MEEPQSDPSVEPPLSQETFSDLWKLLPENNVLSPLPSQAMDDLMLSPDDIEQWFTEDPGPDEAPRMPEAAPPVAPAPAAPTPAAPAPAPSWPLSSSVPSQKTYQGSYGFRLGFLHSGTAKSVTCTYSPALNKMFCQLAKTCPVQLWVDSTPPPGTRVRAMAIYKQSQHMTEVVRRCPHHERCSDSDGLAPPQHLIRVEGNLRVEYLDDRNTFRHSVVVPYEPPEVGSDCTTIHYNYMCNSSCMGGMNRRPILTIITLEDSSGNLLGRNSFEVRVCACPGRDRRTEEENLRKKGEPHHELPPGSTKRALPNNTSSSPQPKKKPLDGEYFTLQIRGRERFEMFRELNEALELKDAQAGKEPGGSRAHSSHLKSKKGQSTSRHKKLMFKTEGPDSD

Take `CC1(C)C(\C=C/C=C\C=C/C=C2/N(CCCCS(=O)(=O)O)c3ccc4ccccc4c3C2(C)C)=[N+](CCCCS(=O)(=O)[O-])c2ccc3ccccc3c21`: the outcome in test [1], in test [2], in test [3], in test [4], in test [5] and in test [6] was inactive.

Consider `CC(=O)Nc1c(I)c(C(=O)O)c(I)c(N(C)C(C)=O)c1I`, for which the result in test [1], in test [2], in test [3], in test [4], in test [5] and in test [6] was inactive.

Turning to `NS(=O)(=O)c1ccc(NC(=O)CCC(=O)O)cc1`, the outcome in test [1], in test [2], in test [3], in test [4], in test [5] and in test [6] was inactive.

`c1ccc(SSc2ccccc2)cc1`: the result in test [1], in test [2], in test [3], in test [4] and in test [6] was inactive.

Regarding `O=C(C=Cc1ccc(O)c(O)c1)O[C@@H]1C[C@](O)(C(=O)O)C[C@@H](O)[C@H]1O`, the outcome in test [1], in test [2], in test [3], in test [4] and in test [6] was inactive.

`O=C(O)c1ccccc1Nc1cc(Cl)ccc1C(=O)O`: the result in test [1], in test [2], in test [3], in test [4], in test [5] and in test [6] was inactive.

As to `CCSc1ccc2c(c1)N(CCCN1CCN(C)CC1)c1ccccc1S2`, the outcome in test [1], in test [2], in test [3], in test [4], in test [5] and in test [6] was inactive.

`Cc1cccc2sc(N)nc12`: the outcome in test [1], in test [2], in test [3], in test [4], in test [5] and in test [6] was inactive.

As to `CCOc1ccc(NC(=O)OC(C)C)cc1OCC`, the outcome in test [1], in test [2], in test [3], in test [4] and in test [6] was inactive.

As to `Fc1ccc([C@@H]2CCNC[C@H]2COc2ccc3c(c2)OCO3)cc1`, the outcome in test [1], in test [2], in test [4], in test [5] and in test [6] was inactive. In addition, the AC50 in test [3] was 37.4 µM (active).

`Cc1[nH]c(=O)c(C#N)cc1-c1ccc2nccn2c1`: the result in test [1], in test [2], in test [3] and in test [4] was inactive.

With `CCCCCC(=Cc1ccccc1)CO`, the outcome in test [1], in test [2], in test [3], in test [4] and in test [5] was inactive.
